From PubChem BioAssay (NCI) come the findings set out here.

Test systems include NCI-H23 lung; NCI-H226 lung; NCI-H322M lung; NCI-H460 lung; HOP-92 NSCLC; A549/ATCC NSCLC; 786-0 renal; COLO 205 colon; DU-145 prostate; K-562 leukemia; MALME-3M melanoma; MDA-MB-231 breast; RXF 393 renal; SF-268 CNS; SF-295 CNS; SF-539 CNS; M14 melanoma; HOP-62 NSCLC; UACC-257 melanoma.
Holding throughout (experiment): NCI-60 one-dose screen, 48 h (100 = growth as untreated, 0 = no growth, -100 = all killed)
Conditions in all cases: 10 µM unless noted

The panel holds about 83,000 compounds, 20% with a hit somewhere; the sample as a whole holds those more often.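 How to read the values: 0–100, growth inhibition (40 = 60% inhibited); 0, no net growth; -100 to 0, cell death (-40 = 40% of starting cells died; -100 = all dead).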 Values without a mark were called inactive. Activity calls are given as the source filed them. The calls were made as follows: active = growth percent below 10; inactive = the rest.

For `Oc1c(N=Nc2nn[nH]n2)ccc2ccccc12`, the growth was 72.8% with NCI-H23 lung; 81.4% with NCI-H226 lung; 57.9% in the assay with NCI-H322M lung; 73% with NCI-H460 lung; 77.1% with HOP-92 NSCLC; 77.8% in the assay on A549/ATCC NSCLC. Moreover, the growth is 102% in the assay on 786-0 renal; 54% in the assay with COLO 205 colon; 96.6% in the assay with DU-145 prostate; 97.2% in the assay on K-562 leukemia; 9.84% (active) in the assay on MALME-3M melanoma; 60.4% in the assay on MDA-MB-231 breast. Also, the growth in the assay with RXF 393 renal was 87.4%; in the assay with SF-268 CNS, 93.8%; with SF-295 CNS it was 65.4%; in the assay with SF-539 CNS, 95.3%; with M14 melanoma, 62.1%.
As to `FC(F)(F)c1cc(-c2nnc3n2N=C(N2CCCC2)CS3)cc(C(F)(F)F)c1`, the growth was 62.7% in the assay on NCI-H23 lung; 58.4% in the assay with NCI-H226 lung; 99% in the assay with NCI-H322M lung; 37.7% in the assay with HOP-62 NSCLC; 37.4% with HOP-92 NSCLC; 60.4% with A549/ATCC NSCLC. Also, the growth with COLO 205 colon was 98.1%; in the assay on DU-145 prostate, 86.8%; with K-562 leukemia, 70.7%; with MALME-3M melanoma, 83.4%; with MDA-MB-231 breast it was 59.6%; with SF-268 CNS, 74.9%. The growth is 45.9% with SF-295 CNS, 30% in the assay on SF-539 CNS, 93.2% in the assay with UACC-257 melanoma and 100% in the assay with M14 melanoma.
Turning to `CCCCNCCCN(CCCC)CCCNCCCC`, the growth in the assay with NCI-H23 lung was 104%; with NCI-H226 lung it was 97.3%; in the assay with NCI-H322M lung, 99.5%; with NCI-H460 lung, 101%; in the assay with HOP-92 NSCLC, 41.5%; with A549/ATCC NSCLC it was 95.4%. The growth in the assay with 786-0 renal was 103%; in the assay with COLO 205 colon, 100%; in the assay with DU-145 prostate, 114%; with K-562 leukemia, 102%; in the assay with MALME-3M melanoma, 104%; in the assay on MDA-MB-231 breast, 90.1%. For the same molecule, the growth is 96.6% in the assay with RXF 393 renal; 110% in the assay on SF-268 CNS; 94.4% in the assay on SF-295 CNS; 103% in the assay with SF-539 CNS; 94.2% in the assay with M14 melanoma.
Turning to `NS(=O)(=O)c1ccc(N2CC(c3nc4ccccc4[nH]3)CC2=O)cc1` (stereo not given), the growth with NCI-H23 lung was 90.3%; in the assay on NCI-H226 lung, 97.1%; in the assay with NCI-H322M lung it was 88.9%; with NCI-H460 lung it was 100%; in the assay on HOP-92 NSCLC it was 100%; in the assay with A549/ATCC NSCLC, 99.5%. The growth with 786-0 renal is 102%; in the assay on COLO 205 colon, 101%; with DU-145 prostate, 109%; in the assay on K-562 leukemia it was 97.2%; in the assay with MALME-3M melanoma, 92.9%; in the assay on MDA-MB-231 breast, 85.4%. Besides, the growth in the assay with SF-268 CNS was 96.1%; with SF-295 CNS, 99.9%; in the assay on SF-539 CNS, 96.6%; with UACC-257 melanoma, 109%; with M14 melanoma it was 96.9%.
Consider `CCOC(=O)CNC(=O)C1(NC(=O)CNC(=O)OCc2ccccc2)CCCC1`, for which the growth in the assay on NCI-H23 lung was 105%; with NCI-H226 lung, 115%; with NCI-H322M lung it was 109%; in the assay on NCI-H460 lung, 112%; in the assay with HOP-92 NSCLC it was 96.2%; in the assay with A549/ATCC NSCLC it was 89.8%. For the same molecule, the growth in the assay with 786-0 renal is 94.9%; with COLO 205 colon, 120%; with DU-145 prostate, 121%; in the assay on K-562 leukemia, 103%; in the assay with MDA-MB-231 breast, 99.1%; in the assay on RXF 393 renal, 135%. Moreover, the growth in the assay with SF-268 CNS was 107%; in the assay on SF-295 CNS it was 126%; in the assay on SF-539 CNS, 92.2%; in the assay on UACC-257 melanoma, 110%; in the assay with M14 melanoma, 110%.
For the molecule `Cc1sc2nc(N3CCCCC3)[nH]c(=O)c2c1C`, the growth is 95.8% with NCI-H23 lung; 88% in the assay with NCI-H226 lung; 102% in the assay with NCI-H322M lung; 93.8% with HOP-92 NSCLC; 83.2% in the assay with A549/ATCC NSCLC; 94.1% in the assay with 786-0 renal. Also, the growth in the assay on COLO 205 colon was 100%; in the assay on DU-145 prostate, 111%; in the assay with K-562 leukemia, 91.2%; in the assay on MALME-3M melanoma it was 100%; in the assay with MDA-MB-231 breast, 99.4%; in the assay on RXF 393 renal, 101%. For the same molecule, the growth was 98% with SF-268 CNS; 97% in the assay on SF-295 CNS; 97.9% with SF-539 CNS; 89.1% in the assay with UACC-257 melanoma; 98.8% in the assay on M14 melanoma.
As for `Cc1cc(=O)[nH]c(/C(=N/Nc2ccccc2)C(=O)c2ccc(Cl)cc2)n1`, the growth in the assay on NCI-H23 lung is 105%; with NCI-H226 lung, 109%; with NCI-H322M lung, 107%; in the assay with NCI-H460 lung, 109%; in the assay on HOP-92 NSCLC, 88.7%; with A549/ATCC NSCLC, 92.5%. The growth with 786-0 renal is 82.2%; in the assay with COLO 205 colon, 106%; with DU-145 prostate, 105%; in the assay on K-562 leukemia it was 52.7%; in the assay on MALME-3M melanoma, 114%; in the assay on MDA-MB-231 breast, 102%. The growth in the assay on RXF 393 renal is 28.5%; in the assay on SF-268 CNS it was 117%; in the assay on SF-295 CNS it was 75.7%; with SF-539 CNS it was 92.3%; in the assay on UACC-257 melanoma it was 103%; in the assay on M14 melanoma, 97.1%.
With `O=C1c2cc3c(cc2-c2c1c1ccc(Cl)cc1c(=O)n2CCCNCCO)OCO3`, the growth in the assay with NCI-H23 lung was -73% (active); with NCI-H226 lung, -70.9% (active); in the assay on NCI-H322M lung, -84.5% (active); in the assay with NCI-H460 lung it was -75.4% (active); with HOP-92 NSCLC it was -79.4% (active); with A549/ATCC NSCLC it was -82.2% (active). Moreover, the growth with 786-0 renal was -81.6% (active); in the assay on COLO 205 colon, -88.6% (active); in the assay on DU-145 prostate it was -93.7% (active); in the assay with K-562 leukemia, -78.3% (active); in the assay on MALME-3M melanoma, -84.8% (active); in the assay with MDA-MB-231 breast, -79.5% (active). The growth with RXF 393 renal is -78.6% (active); with SF-268 CNS, -76.7% (active); in the assay with SF-295 CNS, -86.9% (active); in the assay on SF-539 CNS it was -84.6% (active); in the assay with UACC-257 melanoma, -59% (active); in the assay on M14 melanoma, -83.3% (active).
Consider `COc1cc(/C=C/C(=O)C(C(=O)/C=C/c2ccc(OC(=O)CCNC34CC5CC(CC(C5)C3)C4)c(OC)c2)C(=O)CCNC23CC4CC(CC(C4)C2)C3)ccc1OC(=O)CCNC12CC3CC(CC(C3)C1)C2` (stereo not given), for which the growth with NCI-H23 lung was 32.2%; in the assay on NCI-H226 lung, 31.4%; in the assay on NCI-H322M lung it was 51.6%; with NCI-H460 lung, 7.93% (active); with HOP-92 NSCLC, 44.6%; in the assay with A549/ATCC NSCLC it was 29.1%. The growth in the assay on 786-0 renal is -53.3% (active); in the assay on COLO 205 colon it was 17.7%; with DU-145 prostate, -48.8% (active); with K-562 leukemia, 0.83% (active); in the assay with MALME-3M melanoma, 18.6%; in the assay on MDA-MB-231 breast, 13.3%. For the same molecule, the growth was -68.8% (active) in the assay on RXF 393 renal; 28.2% with SF-268 CNS; 37.5% with SF-295 CNS; -23.7% (active) in the assay on SF-539 CNS; 48.1% in the assay on UACC-257 melanoma; -1.22% (active) in the assay on M14 melanoma.
